# Laboratory results taken from PubChem BioAssay AID1347404 (Pan Lab, Icahn School of Medicine at Mount Sinai, 2020).
# Among all 140,000 compounds or so, about 860 (0.61%) were called active. This is one part of a sample in which actives are shown more often than they occur. Values without a mark were called inactive. Cut-off read from the data, not from the text of the source: active = inhibition above about 25%; inactive = the rest.
# Biological target: E3 ubiquitin-protein ligase RBX1 (Homo sapiens) + Cullin-1 (Homo sapiens) (UniProt P62877+Q13616)
# Assay: inhibitors of human ROC1-CUL1 ubiquitin ligase activity (AID 1347404)
# Conditions: in vitro K48 di-Ub FRET, acceptor:donor ratio, 45 min; at 10 µM; stronger effect = higher value
# E3 ubiquitin-protein ligase RBX1 (Homo sapiens) + Cullin-1 (Homo sapiens), sequence (P62877 whole entry, looked up): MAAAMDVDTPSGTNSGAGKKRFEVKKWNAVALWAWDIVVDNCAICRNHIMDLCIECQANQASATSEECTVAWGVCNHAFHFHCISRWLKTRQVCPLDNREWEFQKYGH
# E3 ubiquitin-protein ligase RBX1 (Homo sapiens) + Cullin-1 (Homo sapiens), sequence (Q13616 whole entry, looked up): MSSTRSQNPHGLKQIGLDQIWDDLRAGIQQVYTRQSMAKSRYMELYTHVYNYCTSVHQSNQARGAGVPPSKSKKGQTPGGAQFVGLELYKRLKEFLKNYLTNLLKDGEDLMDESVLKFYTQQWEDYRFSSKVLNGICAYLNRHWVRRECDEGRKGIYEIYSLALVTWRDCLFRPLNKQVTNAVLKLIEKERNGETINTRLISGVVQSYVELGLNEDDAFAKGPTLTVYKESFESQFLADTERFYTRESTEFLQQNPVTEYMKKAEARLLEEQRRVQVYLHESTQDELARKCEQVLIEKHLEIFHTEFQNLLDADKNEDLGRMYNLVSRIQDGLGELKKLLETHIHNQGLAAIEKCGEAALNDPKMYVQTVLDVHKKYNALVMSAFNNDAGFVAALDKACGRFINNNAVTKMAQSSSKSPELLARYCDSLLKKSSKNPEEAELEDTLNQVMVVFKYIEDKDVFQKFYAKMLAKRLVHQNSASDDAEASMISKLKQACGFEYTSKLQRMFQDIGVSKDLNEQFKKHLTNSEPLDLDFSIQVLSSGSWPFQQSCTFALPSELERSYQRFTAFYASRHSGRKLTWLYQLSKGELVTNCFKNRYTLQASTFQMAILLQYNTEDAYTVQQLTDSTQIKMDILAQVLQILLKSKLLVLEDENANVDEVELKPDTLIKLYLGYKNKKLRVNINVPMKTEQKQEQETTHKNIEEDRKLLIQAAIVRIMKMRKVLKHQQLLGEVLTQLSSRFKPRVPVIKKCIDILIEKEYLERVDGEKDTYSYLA
row,Compound,inhibition
1,Cc1scc(Cc2csc(C)c2C)c1C,-4.02%
2,Cn1c(CC(=O)c2ccc(F)cc2)nccc1=O,2.65%
3,Cc1cc(N2C(=O)C(=O)C(C(=O)c3ccc(F)cc3)C2c2ccccc2)no1 (stereo unspecified),-4.72%
4,COc1ccc(-c2cc(-c3ccc(C)cc3)nc3sc(C(=O)Nc4ccc(C)cc4C)c(N)c23)cc1OC,7.9%
5,CNCC#CCOc1ccccc1C(C)(C)C,-2.15%
6,Cc1cccc(-n2c(C)c(C)n3c4c(=O)n(CCCO)c(=O)n(C)c4nc23)c1,-0.432%
7,Cc1cc(/C=C2/C(=N)N3N=C(c4ccccc4Cl)SC3=NC2=O)c(C)n1-c1ccc(Cl)cc1Cl,2.61%
8,C#CCOc1ccc(/C=C2\SC(=S)N(c3cccc(C(=O)O)c3)C2=O)cc1OC,-1.21%
9,Cc1ccccc1OC(C)C(=O)Nc1nccs1 (stereo unspecified),0.702%
10,Cc1c(CN2CCc3[nH]nc(-c4cccc(F)c4)c3C2)cnn1C,8.08%
11,Nc1c(C(=O)Nc2ccc(F)c(Cl)c2)sc2nc(-c3ccc(F)cc3)ccc12,-0.694%
12,COc1ccc(N2C(S)=C(C#N)C(=O)NC2c2ccc(-c3ccccc3Cl)o2)cc1 (stereo unspecified),24.9%
13,CCCC(=O)NC(=S)Nc1ccccc1Sc1ncnc2scc(-c3ccccc3)c12,3.87%
14,COc1ccc(/C=C/C(=O)c2cc3ccccc3oc2=O)c(OC)c1,-5.94%
15,Clc1ccc(COn2nnc3ccccc32)cc1Cl,-0.0969%
16,CCOc1cccc2c1N[C@@H](c1ccc(C(=O)O)cc1)[C@H]1CC=C[C@@H]21,68.9% (active)
17,CCc1ccccc1-c1nc2c(cnn2C)[nH]1,5.57%
18,N#Cc1cccc(-c2cccc(-c3ccn[nH]3)c2)c1,2.7%
19,COc1ccc2c(c1)OC(C)CN(Cc1ccc3cccnc3c1)C2 (stereo unspecified),1.92%
20,CC(=O)Nc1cc(C)ccc1[N+](=O)[O-],-2.27%
21,O=C(COC(=O)c1cc(Cl)c(Cl)cc1C(=O)OCC(=O)c1ccccc1)c1ccccc1,7.68%
22,Cc1ccc(-c2csc(NNC(=O)c3ccccc3)n2)cc1,-5.78%
23,Cc1cccc(C(=O)Nc2ccc(C)cc2C)c1,-1.04%

row,Compound,inhibition
1,Cc1ccc(C)c(NC(=O)NC2CCCc3ccccc32)c1 (stereo unspecified),-5.58%
2,CN1C(=O)C(C(=NCc2ccccc2)c2nn[nH]n2)C(=O)c2ccccc21 (stereo unspecified),2.67%
3,N#CC1C(=N)OC2=C(CCC/C2=C/c2ccoc2)C1c1ccoc1 (stereo unspecified),50.6% (active)
4,Nc1c(S(=O)(=O)O)cc(Nc2ccc(-c3ccc(Nc4cc(S(=O)(=O)O)c(N)c5c4C(=O)c4ccccc4C5=O)cc3)cc2)c2c1C(=O)c1ccccc1C2=O,94.8% (active)
5,CC(C)(C)NS(=O)(=O)Cc1ccc(Cl)cc1Cl,7.68%
6,Clc1ccc(-c2cc3ccccc3o2)cc1,-1.45%
7,Clc1ccccc1CSc1nnc(-c2ccco2)c(-c2ccco2)n1,101% (active)
8,O=C(O)c1ccccc1C(=O)Nc1ccc(-c2cn3ccsc3n2)cc1,10.3%
9,COc1ccc(C(=O)Nc2ccc3nc(N4CCCCC4)cc(C)c3c2)cc1OC,-8.5%
10,COc1ccccc1C(=O)Nc1ccnn1C1CCN(Cc2nccn2C)CC1,9.37%
11,Cc1[nH]c2ccccc2c1C(c1cccnc1)N1CCN(c2ccc(F)cc2)CC1 (stereo unspecified),2.08%
12,O=C(c1ccco1)N(Cc1cccs1)c1ccc(O)cc1,-0.924%
13,CCN(Cc1nccn1C)C(=O)c1ccc(N(C)CC2CCCCN2C)nc1 (stereo unspecified),-0.562%
14,CCOc1cc(/C=C2/SC(=O)N(C(C)C)C2=O)ccc1O,-0.43%
15,CC1(C)CC(=O)C(=Cc2c[nH]c3ccccc23)C(=O)C1,-0.144%
16,Cc1ccc(OCc2ccc(C(=O)N/N=C/c3sccc3C)cc2)cc1C,-9.15%
17,CC(C)(C)NS(=O)(=O)c1ccc(NC(=O)C2CCCO2)cc1 (stereo unspecified),-1.62%
18,CCOC(=O)C1=C(C)N=c2s/c(=C\c3ccc(N(CC)CC)cc3O)c(=O)n2C1c1ccc(Br)cc1 (stereo unspecified),49.4% (active)
19,Cc1cc(C)cc(N2CC(C(=O)N3CCc4ccccc4C3)CC2=O)c1 (stereo unspecified),6.46%
20,Cc1ccc(N2C(=O)/C(=C\c3ccc(Cl)cc3)SC2=S)cc1,8.97%
21,Cc1ccc(C2=NN3C(=N)/C(=C/c4ccco4)C(=O)N=C3S2)cc1,34.8% (active)
22,CSc1ccc(C2C3=C(CCCC3=O)OC(=N)C2C#N)cc1 (stereo unspecified),3.66%
23,Cc1ccc(NC(=O)c2c(N)sc3c2CCC3)c(C)c1,43.1% (active)
